Broadly, the AC50 is the concentration giving half of the maximal activity seen.

Read-out in assay [1]: TIMP metallopeptidase inhibitor 1 (TIMP1), TIMP1 (gene 7076)
The assay can be described thus: BSK_hDFCGF_TIMP1: BioMAP Diversity Plus: hDFCGF Assay for TIMP metallopeptidase inhibitor 1 (TIMP1) Biomarker Activity (AID 2283062). The note with it: primary human foreskin fibroblasts; actives raise or lower the signal. The method, boiled down: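 Fibroblasts from human foreskin are treated with test chemical and harvested at 24 h. TIMP-1 is quantified by ELISA, and gain or loss of signal is scored against DMSO.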

Read-out in assay [2]: Monokine induced gamma interferon (MIG), CXCL9 (gene 4283)
Kind of assay: BSK_hDFCGF_MIG: BioMAP Diversity Plus: hDFCGF Assay for Monokine induced gamma interferon (MIG) Biomarker Activity (AID 2283063). The conditions noted are these: primary human foreskin fibroblasts; actives raise or lower the signal. Put shortly: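 MIG signal, determined by ELISA, reflects 24 h chemical exposure of human skin primary fibroblasts. DMSO serves as negative control and baseline.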

Read-out in assay [3]: Matrix Metallopeptidase 1 (MMP1), MMP1 (gene 4312)
The assay can be described thus: BSK_hDFCGF_MMP1: BioMAP Diversity Plus: hDFCGF Assay for Matrix Metallopeptidase 1 (MMP1) Biomarker Activity (AID 2283064). The conditions noted are these: primary human foreskin fibroblasts; actives raise or lower the signal. Put shortly: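 ELISA read-out of MMP1 from human foreskin fibroblasts (primary skin cells), 24 h post-dose. Gain or loss of signal was fitted bidirectionally versus DMSO negative control; cytotoxicity was checked by SRB in parallel cultures.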

Read-out in assay [4]: Vascular cell adhesion molecule 1 (VCAM1), VCAM1 (gene 7412)
Kind of assay: BSK_hDFCGF_VCAM1: BioMAP Diversity Plus: hDFCGF Assay for Vascular cell adhesion molecule 1 (VCAM1) Biomarker Activity (AID 2283065).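 On AC50: VCAM-1 protein level quantified by ELISA after 24 h chemical exposure.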 The conditions noted are these: primary human foreskin fibroblasts; actives raise or lower the signal. Put shortly: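 Cells are dosed, cultured for 24 h, then VCAM-1 is quantified by ELISA; signal increases and decreases are both fitted relative to DMSO.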

Read-out in assay [5]: Intercellular Adhesion Molecule 1 (ICAM1), ICAM1 (gene 3383)
The assay can be described thus: BSK_KF3CT_ICAM1: BioMAP Diversity Plus: KF3CT Assay for Intercellular Adhesion Molecule 1 (ICAM1) Biomarker Activity (AID 2283067). The note with it: primary human keratinocytes with fibroblasts; actives raise or lower the signal. Put shortly:
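Dose the keratinocyte/fibroblast co-culture, wait 24 h, measure ICAM-1 by ELISA, then fit increases or decreases against DMSO. Cytotoxicity is checked in parallel cultures by SRB total-protein staining.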

Assay [6] is described as follows: BSK_KF3CT_SRB: Viability Assessment in the BioMAP Diversity Plus: KF3CT Assay (AID 2283069). The note with it: primary human keratinocytes with fibroblasts. Put shortly:
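SRB read-out at 560 nm (0.1% stain, TCA-fixed cells) gauges overt cytotoxicity in a human skin keratinocyte–fibroblast co-culture 24 h post-dosing. Signal change was fitted bidirectionally relative to DMSO control.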

Read-out in assay [7]: Interleukin-1 alpha (IL1a), IL1A (gene 3552)
The assay can be described thus: BSK_KF3CT_IL1a: BioMAP Diversity Plus: KF3CT Assay for Interleukin-1 alpha (IL1a) Biomarker Activity (AID 2283070). The conditions noted are these: primary human keratinocytes with fibroblasts; actives raise or lower the signal. The method, boiled down: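 Primary skin co-culture (keratinocytes, foreskin fibroblasts), 24 h exposure; ELISA for IL-1a; bidirectional curve fit vs DMSO.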

Read-out in assay [8]: TIMP metallopeptidase inhibitor 2 (TIMP2), TIMP2 (gene 7077)
The assay can be described thus: BSK_KF3CT_TIMP2: BioMAP Diversity Plus: KF3CT Assay for TIMP metallopeptidase inhibitor 2 (TIMP2) Biomarker Activity (AID 2283071). The note with it: primary human keratinocytes with fibroblasts; actives raise or lower the signal. Put shortly:
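Measurements come from ELISA detection of TIMP-2 at 24 hours in a dosed human keratinocyte and foreskin fibroblast co-culture. DMSO serves as negative control and baseline.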

Read-out in assay [9]: Transforming growth factor beta 1 (TGFb1), TGFB1 (gene 7040)
Kind of assay: BSK_KF3CT_TGFb1: BioMAP Diversity Plus: KF3CT Assay for Transforming growth factor beta 1 (TGFb1) Biomarker Activity (AID 2283072). The conditions noted are these: primary human keratinocytes with fibroblasts; actives raise or lower the signal. The method, boiled down:
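TGF-b1 ELISA on a 24 h dosed co-culture of human keratinocytes and foreskin fibroblasts; cytotoxicity tracked in parallel cultures by SRB staining.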

Read-out in assay [10]: C-C motif chemokine 2 (Homo sapiens) (UniProt P13500)
The assay can be described thus: BSK_KF3CT_MCP1: BioMAP Diversity Plus: KF3CT Assay for Monocyte Chemoattractant Protein 1 (MCP1/CCL2) Biomarker Activity (AID 2283073). The conditions noted are these: primary human keratinocytes with fibroblasts; actives raise or lower the signal. Put shortly:
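Keratinocytes and foreskin fibroblasts were co-cultured, dosed with chemical, and sampled 24 h later. MCP-1 was quantified by ELISA, and the endpoint was analyzed with bidirectional fitting using DMSO as negative control.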

Read-out in assay [11]: Matrix Metallopeptidase 9 (MMP9), MMP9 (gene 4318)
The assay can be described thus: BSK_KF3CT_MMP9: BioMAP Diversity Plus: KF3CT Assay for Matrix Metallopeptidase 9 (MMP9) Biomarker Activity (AID 2283074).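 On AC50: MMP9 protein level quantified by ELISA in the co-culture.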 The note with it: primary human keratinocytes with fibroblasts; actives raise or lower the signal. Put shortly: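 ELISA read-out of MMP-9 at 24 h post-dosing in a co-culture of human skin keratinocytes and foreskin fibroblasts. Gain or loss of signal was fitted in both directions against DMSO.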

Read-out in assay [12]: urokinase plasminogen activator (uPA), PLAU (gene 5328)
The assay can be described thus: BSK_KF3CT_uPA: BioMAP Diversity Plus: KF3CT Assay for urokinase plasminogen activator (uPA) Biomarker Activity (AID 2283075). The note with it: primary human keratinocytes with fibroblasts; actives raise or lower the signal. The method, boiled down: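 Skin co-culture (keratinocytes + foreskin fibroblasts), human primary; 24 h post-dose; uPA by ELISA; gain/loss fit vs DMSO baseline.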

Read-out in a further assay: CD40, CD40 (gene 958)
Kind of assay: BSK_LPS_CD40: BioMAP Diversity Plus: LPS Assay for CD40 Biomarker Activity (AID 2283076). The conditions noted are these: primary human HUVEC with PBMC; actives raise or lower the signal. Put shortly:
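CD40 signal, measured by ELISA, is fitted in both directions relative to DMSO vehicle. The system is an LPS-driven human vascular primary co-culture of endothelial cells and PBMC, sampled 24 h after compound addition.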

Read-out in assay [13]: E-selectin (Homo sapiens) (UniProt P16581)
The assay can be described thus: BSK_LPS_Eselectin: BioMAP Diversity Plus: LPS Assay for Eselectin Biomarker Activity (AID 2283077). The note with it: primary human HUVEC with PBMC; actives raise or lower the signal. The method, boiled down: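 Signal of E-selectin, detected by ELISA, served as the endpoint; cells were umbilical vein endothelium with PBMC, read 24 h after treatment. DMSO defined baseline, and both increases and decreases were fitted.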

Read-out in assay [14]: Interleukin-8 (IL8), CXCL8 (gene 3576)
Kind of assay: BSK_LPS_IL8: BioMAP Diversity Plus: LPS Assay for Interleukin-8 (IL8) Biomarker Activity (AID 2283078). The conditions noted are these: primary human HUVEC with PBMC; actives raise or lower the signal. Put shortly: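 Endothelial cells and PBMC from human donors are co-cultured, treated with chemicals and LPS, then assayed for IL-8 by ELISA after 24 h. Parallel SRB staining (0.1% SRB after 10% TCA fixation, 560 nm) flags cytotoxicity.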

Assay [15] in a line: BSK_LPS_SRB: Viability Assessment in the BioMAP Diversity Plus: LPS Assay (AID 2283079).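 Further: total protein by sulforhodamine B absorbance as a cytotoxicity measure; measured one day after compound addition.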 The conditions noted are these: primary human HUVEC with PBMC. Put shortly: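 Overt cytotoxicity was gauged by sulforhodamine B total-protein staining in a primary human vascular endothelial and mononuclear cell co-culture 24 h post-dosing. Activity was fitted in both directions relative to DMSO.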

Read-out in assay [16]: Interleukin-1 alpha (IL1a), IL1A (gene 3552)
The assay can be described thus: BSK_LPS_IL1a: BioMAP Diversity Plus: LPS Assay for Interleukin-1 alpha (IL1a) Biomarker Activity (AID 2283080). The conditions noted are these: primary human HUVEC with PBMC; actives raise or lower the signal. The method, boiled down:
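Measured: IL-1 alpha via ELISA at 24 h in LPS-activated human umbilical vein endothelium–PBMC co-culture. Baseline: DMSO, bidirectional fitting.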

Read-out in assay [17]: Interferon-gamma inducible Protein 10 (IP10), CXCL10 (gene 3627)
The assay can be described thus: BSK_KF3CT_IP10: BioMAP Diversity Plus: KF3CT Assay for Interferon-gamma inducible Protein 10 (IP10) Biomarker Activity (AID 2283068). The conditions noted are these: primary human keratinocytes with fibroblasts; actives raise or lower the signal. Put shortly:
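ELISA read-out of IP-10 after 24 h chemical dosing of human skin primary co-culture (keratinocytes, foreskin fibroblasts). Gain or loss of signal relative to DMSO, bidirectional curve fit.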

Read-out in assay [18]: Monocyte Chemoattractant Protein-1 (MCP1), CCL2 (gene 6347)
Kind of assay: BSK_LPS_MCP1: BioMAP Diversity Plus: LPS Assay for Monocyte Chemoattractant Protein-1 (MCP1) Biomarker Activity (AID 2283081). The note with it: primary human HUVEC with PBMC; actives raise or lower the signal. Put shortly:
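LPS-stimulated HUVEC/PBMC co-culture; chemical, 24 h; MCP-1 by ELISA; bidirectional fit vs DMSO; cytotoxicity via SRB (0.1% stain, 10% TCA fix, 560 nm) in parallel wells.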

Molecules are shown by their SMILES. Active and inactive are the calls of the source. How the source made its calls: active means hit-call score of the fitted dose curve at least 0.9, where 1 is the maximum; inactive means score below 0.9.

Sequence of E-selectin (Homo sapiens) (P16581 whole entry, looked up): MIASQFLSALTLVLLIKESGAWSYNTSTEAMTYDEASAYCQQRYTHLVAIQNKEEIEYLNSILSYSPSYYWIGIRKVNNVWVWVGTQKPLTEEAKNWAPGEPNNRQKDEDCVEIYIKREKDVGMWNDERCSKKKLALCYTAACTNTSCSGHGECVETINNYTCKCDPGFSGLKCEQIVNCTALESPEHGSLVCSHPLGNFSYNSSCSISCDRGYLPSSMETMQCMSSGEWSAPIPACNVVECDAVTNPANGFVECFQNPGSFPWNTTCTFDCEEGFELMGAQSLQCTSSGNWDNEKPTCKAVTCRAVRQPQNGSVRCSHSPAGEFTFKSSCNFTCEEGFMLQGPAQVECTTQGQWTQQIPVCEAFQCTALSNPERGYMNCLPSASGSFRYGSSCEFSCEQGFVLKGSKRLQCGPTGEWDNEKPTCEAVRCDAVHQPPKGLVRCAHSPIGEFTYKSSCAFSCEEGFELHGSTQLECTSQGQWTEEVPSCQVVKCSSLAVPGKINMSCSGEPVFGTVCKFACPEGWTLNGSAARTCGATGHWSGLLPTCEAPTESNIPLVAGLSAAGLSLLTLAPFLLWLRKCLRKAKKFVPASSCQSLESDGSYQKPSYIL

For `Cc1ccc(N)c(N)c1`, the outcome in [1], in assay [3], in [4], in [5], in assay [6] and in assay [7] was inactive. The outcome in assay [8] was “inactive”; in assay [9] it was “inactive”; in [10], “inactive”; in [12] it was “inactive”; in the assay with CD40, CD40 (gene 958) it was “inactive”; in assay [13], “inactive”. In addition, the outcome in assay [14], in assay [15] and in assay [16] was inactive. Moreover, the AC50 was 3.65 µM (active) in [2] and 9.74 µM (active) in [11].

As to `c1ccc(NNc2ccccc2)cc1`, the result in [1], in assay [2], in assay [3], in assay [4], in assay [5] and in [17] was inactive. For the same compound, the outcome in assay [6], in assay [7], in assay [8], in assay [9], in [10] and in [11] was inactive. The outcome is “inactive” in [12]; “inactive” in the assay with CD40, CD40 (gene 958); “inactive” in assay [13]; “inactive” in assay [14]; “inactive” in assay [15]; “inactive” in assay [16]. Moreover, the outcome in assay [18] was inactive.

As for `c1ccc(C2CO2)cc1` (centres undefined), the result in assay [1], in assay [2], in assay [3], in assay [4], in assay [5] and in [17] was inactive. The outcome in assay [6], in [7], in [8], in assay [9], in assay [10] and in assay [11] was inactive. The outcome in assay [12] was “inactive”; in the assay with CD40, CD40 (gene 958), “inactive”; in [13], “inactive”; in assay [14] it was “inactive”; in assay [15], “inactive”; in assay [16] it was “inactive”. The result in [18] was inactive.

For `CCCCOC(=O)c1ccccc1C(=O)OCc1ccccc1`, the result in assay [1], in [2], in [3], in assay [5], in assay [17] and in assay [6] was inactive. For the same compound, the outcome in [7], in assay [8], in assay [9], in [10], in assay [11] and in [12] was inactive. Besides, the outcome with CD40, CD40 (gene 958) is “inactive”; in assay [13] it was “inactive”; in [14] it was “inactive”; in assay [15] it was “inactive”; in [16] it was “inactive”; in assay [18] it was “inactive”. In addition, the AC50 in [4] is 20 µM (active).

These data come from PubChem BioAssay (EPA / NIEHS).
